In PubChem BioAssay (NCI) one finds growth data, which are given here for eight compounds.

Some test systems named below: DU-145 prostate; K-562 leukemia; MALME-3M melanoma; MDA-MB-231 breast; RXF 393 renal; SF-268 CNS; SF-295 CNS; SF-539 CNS; UACC-257 melanoma; HCT-15 colon; HT29 colon; SNB-75 CNS; SNB-19 CNS; U251 CNS; PC-3 prostate; UACC-62 melanoma; LOX IMVI melanoma; SK-MEL-28 melanoma; SK-MEL-5 melanoma.
What all share (assay): NCI-60 one-dose screen, 48 h (100 = growth as untreated, 0 = no growth, -100 = all killed)
Holding throughout (conditions): 10 µM unless noted

Molecules are shown by their SMILES. About 83,000 compounds went through this panel and 20% of them were active in at least one assay; those are over-represented in the sample as a whole.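 Results are percent growth after 48 hours of single-concentration exposure. 100 means growth as in untreated cells, lower positive values show inhibition; negative values down to -100 show cell death.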 Values without a mark were called inactive. Activity calls are given as the source filed them. The calls were made as follows: active = growth percent below 10; inactive = the rest.

Regarding `N#Cc1c(-c2cccc(Cl)c2)cc(-c2cccc(Cl)c2)[nH]c1=O`, the growth with DU-145 prostate is 96.5%; in the test on K-562 leukemia, 27.1%; in the test on MALME-3M melanoma, 69%; in the test on MDA-MB-231 breast, 90.5%; in the test with RXF 393 renal, 82.1%; in the test on SF-268 CNS it was 83.4%. Further, the growth in the test on SF-295 CNS was 83.7%; in the test on SF-539 CNS, 82.7%; with UACC-257 melanoma, 90.2%; in the test with HCT-15 colon, 44.9%; in the test on HT29 colon it was 114%; with SNB-75 CNS, 43%. The growth with SNB-19 CNS is 71.6%; in the test with U251 CNS, 74.7%; in the test on PC-3 prostate, 68.7%; in the test on UACC-62 melanoma it was 45.2%; in the test on LOX IMVI melanoma, 72.3%; in the test on SK-MEL-28 melanoma, 78.5%.
Take `CN(c1ccccc1)c1ccc2c(c1)OCCC21CC1Nc1cnccc1C(=O)O` (centres undefined): the growth was 88.8% in the test with DU-145 prostate; 41.2% in the test with K-562 leukemia; 67.5% with MALME-3M melanoma; 72.8% in the test with MDA-MB-231 breast; 76.4% with RXF 393 renal; 60.2% in the test with SF-268 CNS. Moreover, the growth with SF-295 CNS is 44.2%; with SF-539 CNS, 52.7%; in the test on UACC-257 melanoma it was 77.5%; in the test with HCT-15 colon it was 27.1%; in the test with HT29 colon, 75.8%; in the test on SNB-75 CNS, 67.3%. Further, the growth was 66.6% in the test on SNB-19 CNS; 43.9% in the test on U251 CNS; 52.4% in the test on PC-3 prostate; 48.7% in the test on SK-MEL-5 melanoma; 62% in the test on UACC-62 melanoma; 34.3% with LOX IMVI melanoma. For the same compound, the growth in the test on SK-MEL-28 melanoma was 69.1%.
`Cc1ccc(-c2cc3c(cc2O)C2CCCCC2(N2CCOCC2)O3)cc1` (centres undefined): the growth in the test on DU-145 prostate was 106%; in the test with K-562 leukemia, 89.1%; in the test on MALME-3M melanoma, 101%; with MDA-MB-231 breast, 114%; in the test on RXF 393 renal it was 90.6%; with SF-268 CNS, 97.2%. Moreover, the growth is 103% with SF-295 CNS; 105% with SF-539 CNS; 102% with UACC-257 melanoma; 101% in the test with HCT-15 colon; 105% with HT29 colon; 75.4% in the test on SNB-75 CNS. Further, the growth was 98.7% in the test with SNB-19 CNS; 98.6% in the test with U251 CNS; 75.3% in the test with PC-3 prostate; 99.1% with SK-MEL-5 melanoma; 71.2% in the test on UACC-62 melanoma; 87.1% in the test on LOX IMVI melanoma. In addition, the growth in the test with SK-MEL-28 melanoma was 111%.
Consider `Cc1nn(-c2ccccc2)c2nc3c(c(-c4ccc(Cl)cc4)c12)CNC1(CCSCC1)N3`, for which the growth was 110% in the test with DU-145 prostate; 93.1% in the test with K-562 leukemia; 96.5% with MALME-3M melanoma; 96.9% in the test on MDA-MB-231 breast; 88.8% with RXF 393 renal; 101% with SF-268 CNS. Besides, the growth in the test with SF-295 CNS was 103%; in the test with SF-539 CNS, 110%; in the test on UACC-257 melanoma it was 107%; with HCT-15 colon it was 101%; in the test on HT29 colon, 101%; with SNB-75 CNS, 78.6%. Also, the growth in the test on SNB-19 CNS is 106%; in the test with U251 CNS, 95.8%; in the test with PC-3 prostate, 87%; with UACC-62 melanoma, 102%; with LOX IMVI melanoma it was 97.7%; in the test on SK-MEL-28 melanoma it was 104%.
For the compound `COc1ccc2nc(NNC(=O)c3cnccn3)c3cccn3c2c1`, the growth in the test with DU-145 prostate was 1.09% (active); with K-562 leukemia, 4.97% (active); in the test on MALME-3M melanoma, -6.33% (active); in the test on MDA-MB-231 breast, 5.83% (active); in the test with RXF 393 renal, 41.2%; with SF-268 CNS, 9.31% (active). Besides, the growth in the test on SF-295 CNS was 2.1% (active); in the test on SF-539 CNS, -19.7% (active); in the test with UACC-257 melanoma, -8.01% (active); in the test with HCT-15 colon, -19.5% (active); in the test with HT29 colon it was 10%; in the test with SNB-75 CNS, 25.3%. In addition, the growth was 6.9% (active) in the test with SNB-19 CNS; 0.414% (active) in the test on U251 CNS; 16.5% with PC-3 prostate; 0.958% (active) in the test on SK-MEL-5 melanoma; -34.2% (active) in the test with UACC-62 melanoma; -36.3% (active) in the test with LOX IMVI melanoma. Also, the growth in the test with SK-MEL-28 melanoma is 11.7%.
With `O=C(Nc1ccc(Cl)cc1)Nc1ccc(Cl)c(C(F)(F)F)c1`, the growth is 20.2% in the test on DU-145 prostate; -10.2% (active) in the test with K-562 leukemia; -30.7% (active) with MALME-3M melanoma; -4.47% (active) with MDA-MB-231 breast; 33.6% in the test with RXF 393 renal; 21.3% in the test on SF-268 CNS. For the same compound, the growth is -28.2% (active) in the test on SF-295 CNS; 4.38% (active) with SF-539 CNS; 2.84% (active) in the test with UACC-257 melanoma; 8.11% (active) in the test on HCT-15 colon; 18.9% in the test with HT29 colon; 41.3% in the test with SNB-75 CNS. In addition, the growth was 13% with SNB-19 CNS; 4.41% (active) in the test with U251 CNS; -8.98% (active) in the test with PC-3 prostate; -13.3% (active) in the test with SK-MEL-5 melanoma; 23.9% with UACC-62 melanoma; 19.1% in the test with SK-MEL-28 melanoma.
As to `CC(=O)N1C(=S)NC(=O)C1Cn1c(-c2ccccc2)nc2ccccc21` (centres undefined), the growth in the test on DU-145 prostate was 110%; in the test on K-562 leukemia, 101%; with MALME-3M melanoma, 101%; with MDA-MB-231 breast it was 90.4%; in the test on RXF 393 renal, 96.5%; in the test with SF-268 CNS it was 99.2%. In addition, the growth in the test on SF-295 CNS is 105%; with SF-539 CNS, 97.1%; with UACC-257 melanoma it was 107%; in the test on HCT-15 colon, 98.3%; with HT29 colon, 107%; in the test with SNB-75 CNS it was 76.2%. For the same compound, the growth in the test on SNB-19 CNS was 93.3%; in the test on U251 CNS, 101%; with PC-3 prostate, 97.8%; in the test on SK-MEL-5 melanoma, 99.1%; with UACC-62 melanoma, 91.5%; with LOX IMVI melanoma it was 95.8%. Also, the growth in the test on SK-MEL-28 melanoma was 106%.
For `Cc1cc(Cl)nc(NCc2cc(Nc3ccnc4cc(Cl)ccc34)ccc2F)n1`, the growth in the test with DU-145 prostate was 52.3%; in the test on K-562 leukemia, 26.9%; with MALME-3M melanoma, 77.2%; with MDA-MB-231 breast it was 54.4%; in the test with RXF 393 renal, 61.2%; with SF-268 CNS, 58.2%. Further, the growth with SF-295 CNS is 69.5%; in the test on SF-539 CNS it was 70.5%; in the test with UACC-257 melanoma it was 64.2%; in the test on HCT-15 colon it was 11.7%; in the test with HT29 colon it was 9.26% (active); in the test on SNB-75 CNS, 83.3%. Moreover, the growth in the test with SNB-19 CNS was 80.6%; in the test on U251 CNS, 48.9%; in the test on PC-3 prostate it was 52.7%; with SK-MEL-5 melanoma, 56.5%; with UACC-62 melanoma it was 70.7%; with LOX IMVI melanoma it was 10.4%. The growth in the test with SK-MEL-28 melanoma was 94.1%.
